Data as given in publication PMC4336329 (PLoS ONE, 2015).
The campaign covered roughly 310,000 compounds. About 14,000 (4.5%) showed an effect of 50% or more. Effects have a minus sign here. For the sample, strong results were picked, then their nearest neighbours and some compounds at random.

These compounds were tested against human ether-à-go-go-related gene (hERG) potassium channel (human, UniProt Q12809) (assay: primary screen, population patch clamp on CHO cells stably expressing hERG; higher = less effect of the substance).
Chain of human ether-à-go-go-related gene (hERG) potassium channel (Q12809 whole entry, looked up): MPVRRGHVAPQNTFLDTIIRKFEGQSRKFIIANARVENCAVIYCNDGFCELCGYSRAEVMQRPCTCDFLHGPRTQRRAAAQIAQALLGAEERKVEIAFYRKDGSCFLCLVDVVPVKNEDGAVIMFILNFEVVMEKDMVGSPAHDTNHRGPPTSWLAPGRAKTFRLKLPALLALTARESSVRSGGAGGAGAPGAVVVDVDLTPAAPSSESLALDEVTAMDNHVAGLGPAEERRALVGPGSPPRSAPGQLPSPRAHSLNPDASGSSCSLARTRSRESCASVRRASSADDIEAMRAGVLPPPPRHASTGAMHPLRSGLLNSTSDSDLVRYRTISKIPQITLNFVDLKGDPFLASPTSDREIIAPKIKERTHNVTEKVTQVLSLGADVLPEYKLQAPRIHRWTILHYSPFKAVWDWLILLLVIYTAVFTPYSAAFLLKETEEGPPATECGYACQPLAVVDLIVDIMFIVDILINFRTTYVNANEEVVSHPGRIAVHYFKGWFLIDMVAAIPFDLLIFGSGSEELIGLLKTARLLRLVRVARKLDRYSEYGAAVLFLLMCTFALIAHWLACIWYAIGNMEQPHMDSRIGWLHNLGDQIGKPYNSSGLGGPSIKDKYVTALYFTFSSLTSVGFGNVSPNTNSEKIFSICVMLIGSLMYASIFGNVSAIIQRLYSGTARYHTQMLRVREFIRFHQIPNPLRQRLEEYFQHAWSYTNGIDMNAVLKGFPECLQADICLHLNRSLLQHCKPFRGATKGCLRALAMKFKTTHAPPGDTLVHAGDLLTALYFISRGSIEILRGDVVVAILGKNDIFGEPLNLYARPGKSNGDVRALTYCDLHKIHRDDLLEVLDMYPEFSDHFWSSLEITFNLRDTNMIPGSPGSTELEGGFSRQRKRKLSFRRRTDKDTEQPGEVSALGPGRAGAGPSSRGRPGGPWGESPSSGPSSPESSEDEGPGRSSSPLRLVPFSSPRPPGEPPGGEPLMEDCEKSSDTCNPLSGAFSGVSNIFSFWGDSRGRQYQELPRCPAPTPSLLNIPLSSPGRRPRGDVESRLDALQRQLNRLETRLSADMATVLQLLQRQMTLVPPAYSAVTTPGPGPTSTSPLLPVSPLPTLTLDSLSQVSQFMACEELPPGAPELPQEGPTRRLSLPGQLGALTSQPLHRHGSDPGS
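Further: peak tail current of the secondary pulse compared with the same well before compound.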

| SMILES | hERG current change (%, negative = inhibition) at 10uM [%] |
| --- | --- |
| COc1ccc(-n2c(-c3ccc(Cl)cc3)c[n+]3c2CCc2ccccc2-3)cc1.[Br-] | -78.4 |
| COCCNC(=O)C(=O)NCC1OCCN1S(=O)(=O)c1ccc(C)cc1 (stereo not drawn) | 15.7 |
| Cc1ccc(-c2ccc(/C=N/NC(=O)CN3CCOCC3)o2)cc1[N+](=O)[O-] | -29.5 |
| Cc1ccc(S(=O)(=O)/N=C(/Nc2ccc(F)cc2F)c2ccccc2)cc1 | 12.9 |
| CCN(Cc1ccccc1)C(=O)c1ccc(N(C)S(=O)(=O)c2ccc(C)cc2)cc1 | -38.7 |
| CO/N=C(\Cn1ncc(N2CCOCC2)c(Br)c1=O)c1ccc(Cl)cc1 | -19.7 |
| C/C=C(\C)CN1CCN(c2cc(C)ccc2C)CC1 | 6.08 |
| COC(=O)c1ccc(Cl)c(NC(=O)CN(c2ccc3c(c2)OCO3)S(C)(=O)=O)c1 | 7.68 |
| C=CCNC(=O)C1CC2Cn3c(nc4cc5ccccc5cc43)C2N1C (stereo not drawn) | -16.2 |
| Cc1ccc(S(=O)(=O)N2CCN(C(=O)CCC(=O)NCc3cccc(C(F)(F)F)c3)CC2)cc1 | -54.2 |
| COc1ccc2c(c1)CC/C(=C/c1cc(OC)c(OC)c(OC)c1)C2=O | -1.54 |
| COc1ccccc1C(=O)Nc1ccnn1C1CCN(Cc2csc(C(C)=O)c2)CC1 | -72.9 |
| COc1ccc(S(=O)(=O)Nc2nc3c(s2)C(=O)CC(C)(C)C3)cc1 | -10.3 |
| CCn1c(COc2ccccc2C)nnc1SCC(=O)O | 16.3 |
| c1cc2c(cc1-c1[nH]ncc1CN1C[C@H]3CC[C@H]1C3)OCO2 | -3.58 |
| COc1ccc(OCC(=O)N2CCc3c([nH]c4ccccc34)C2c2ccccn2)cc1 (stereo not drawn) | 21.4 |
| Cn1c(N2CCOCC2)c(/C=N/O)c2ccccc21 | 7.51 |
| N#C/C(=C(/O)c1ccc(Cl)cc1)c1nc2ccccc2[nH]1 | 7.3 |
| COc1cccc(-n2c(SCC(=O)NCCc3ccccc3)nnc2-c2ccoc2C)c1 | -76.8 |
| O=C1CCN(Cc2ccccc2)CCN1[C@H](COc1ccccc1)Cc1ccccc1 | -56.4 |
| Cc1cccc(NC(=O)c2ccco2)c1C | 22.4 |
| O=C(c1ccccc1)N1CCC(O)(c2ccc3c(c2)OCO3)CC1 | -12.4 |

| SMILES | hERG current change (%, negative = inhibition) at 10uM [%] |
| --- | --- |
| Cc1c(NC(=O)C2CCN(S(=O)(=O)c3ccccc3)CC2)c(=O)n(-c2ccccc2)n1C | 4.47 |
| CN1/C(=C\C=N\O)C(C)(C)c2ccccc21 | 17.1 |
| COc1cccc(-c2cnc(OC(C)(C)C)nc2OC(C)(C)C)c1 | 14.7 |
| CCc1ccc(OCCSc2nc3ccccc3n2CC(=O)O)cc1 | 3.37 |
| Cc1ccnc(NC(=O)CNC(=O)c2ccc3ccccc3c2)c1 | -12.5 |
| CCc1ccc(N(CC(=O)NC2CCCC2)S(=O)(=O)c2c(C)noc2C)cc1 | -7.76 |
| CC(=O)N(CCS(=O)(=O)c1ccc(Cl)cc1)Cc1cccs1 | -0.348 |
| O=C(C1=C[C@@H](c2coc3ccccc3c2=O)C[C@@H](OCc2ccc(CO)cc2)O1)N1CCN(Cc2ccccc2)CC1 | -48 |
| Nc1cc(-c2nn[nH]n2)ccc1F | 11.6 |
| CCCn1c(N)c(N2CCCCC2)c(=O)n(CC(=O)Nc2ccccc2C)c1=O | 14.6 |
| CC(=O)Nc1cc(C(C)C)c(O)c(C(C)C)c1 | -4.37 |
| COc1cc([N+](=O)[O-])ccc1NC(=O)NCc1ccccn1 | 11.7 |
| CN(c1ccccc1)S(=O)(=O)c1cccc(C(=O)OCC(=O)Nc2ccc3[nH]c(=O)[nH]c3c2)c1 | 19.6 |
| COCCN(CCOC)S(=O)(=O)c1ccc(OC)cc1 | 8.79 |
| CCN(CC)CCCNC(=O)CSc1c2c(nc3cc(Cl)ccc13)CCCC2 | -48.4 |
| CCOCCCn1c(=NC(=O)c2cccs2)c(C#N)cc2c(=O)n3cccc(C)c3nc21 | -74.1 |
| OCC[C@H]1C[C@@H](O)[C@H](O)[C@]2(Cc3ccccc3CCO2)O1 | -0.537 |
| COc1ccc(S(=O)(=O)Cc2ccc(C(=O)N3CCc4ccccc4C3)o2)cc1 | -59 |
| COc1ccc(OCc2cc(C(=O)NC(C)Cc3cccnc3)no2)c(Cl)c1 (stereo not drawn) | -36.3 |
| COc1ccc(-n2ncc3c2CC(C)(C)CC3NC(=O)c2ocnc2C)cc1 (stereo not drawn) | -53.5 |
| CC(=O)Nc1ccc(S(=O)(=O)N2CCC(N3CCCC3)CC2)cc1 | 13.2 |
| CN(C)C(=O)/C(=C\c1ccc(-c2cccc([N+](=O)[O-])c2)o1)NC(=O)c1ccccc1 | -47.9 |

| SMILES | hERG current change (%, negative = inhibition) at 10uM [%] |
| --- | --- |
| Cc1ccc(CN2CCN(c3cccc4[nH]ccc34)CC2)cc1 | -60.4 |
| O=C(Nc1ccccc1Oc1ccccc1)C1CCCC1 | 6.32 |
| CCOc1ccccc1CN1CCN(Cc2cccc3c2OCO3)CC1CCO (stereo not drawn) | -62.6 |
| CS(=O)(=O)c1cccc(C(=O)Nc2ccc(-c3nc4ccccc4[nH]3)cc2)c1 | 11.5 |
| Cc1cc(C)cc(NC(=S)N(CCCN2CCN(C)CC2)Cc2cccs2)c1 | -63.3 |
| COCCCn1c(SCC(=O)Nc2ccc3c(c2)OCCO3)nnc1-c1ccoc1C | -5.98 |
| Cc1ccccc1C(=O)NCCCn1ccnc1 | 18.3 |
| COc1ccc(S(=O)(=O)N2CCCCCC2)cc1C(=O)OCC(=O)NC(C)(C)C | -17.5 |
| O=C(CSCc1c(F)cccc1Cl)Nc1ccccc1C(=O)N1CCOCC1 | 5.4 |
| CC1(C)Cc2c(sc(NC(=O)c3ccc(S(=O)(=O)N4CCCCCC4)cc3)c2C#N)C(C)(C)N1 | -65.8 |
| CC(C)c1ccccc1OCC(=O)N1CCCCCCC1 | 13 |
| C=CCc1cc(OC)ccc1OCC(O)CN1CCN(c2ccc(OC)cc2)CC1 (stereo not drawn) | -59.7 |
| O=C1NC2(CCCCC2)C(=O)N1/N=C/c1ccc(O)cc1O | -16.7 |
| O=C(O)C(Cc1ccccc1)n1cnnn1 (stereo not drawn) | 7.85 |
| CC12CN(C(=O)c3cccc([N+](=O)[O-])c3)C3(C#N)CC1CCC23C (stereo not drawn) | 5.65 |
| Cc1csc(NC(=O)CSc2nnc(C)n2Cc2ccco2)n1 | -1.85 |
| CN(c1ccccc1)S(=O)(=O)c1ccc(Cl)c(C(=O)Nc2ccncc2)c1 | -5.35 |
| C=CCn1c(NCc2ccccc2)nc2ccccc21 | -26.4 |
| O=C(NCCCNC(=O)c1cnccn1)c1ccc(Cl)c(Cl)c1 | -15.6 |
| O=C(NCC(c1cccs1)N1CCOCC1)c1ccccc1NS(=O)(=O)c1ccc(Br)cc1 (stereo not drawn) | -38.4 |
| COc1ccccc1NC(=S)N(c1ccccc1)C(C)C | 6.18 |
| CN(C)CCSc1nc(-c2ccccc2)nc2c1CCC2 | -61.3 |

| SMILES | hERG current change (%, negative = inhibition) at 10uM [%] |
| --- | --- |
| OCC1(Cc2ccccc2)CCN(C2CCN(c3ccc(F)c(F)c3)CC2)CC1 | -112 |
| O=C1N(Cc2cccnc2)C[C@@H]2C[C@@H](c3cccc(Oc4ccccc4)c3)N3CCC[C@@]123 | -59.4 |
| COc1cccc(CN2CCN(CC#Cc3ccccc3)CC2CCO)c1 (stereo not drawn) | -30.6 |
| COC(=O)c1sccc1NC(=O)CC1C(=O)NCCN1C(=O)c1ccc(N(C)C)cc1 (stereo not drawn) | 7.57 |
| Fc1cccc(CN2CCN3CCCC3C2C2CCCCC2)c1 (stereo not drawn) | -8.93 |
| COc1ccc(N2CCN(C3CC(=O)N(C)C3=O)CC2)cc1 (stereo not drawn) | 17.4 |
| COC(=O)[C@@H]1C[C@@H]2CC[C@@H](O)C[C@@H]2N1Cc1ccc(Cl)cc1 | 23.7 |
| Cc1ccc(-c2nnc(SCC(=O)N(C)C)nc2-c2ccc(C)cc2)cc1 | -67.9 |
| Cc1oc(-c2cccs2)nc1CN1CCN(Cc2ccc(F)c(F)c2)C(CCO)C1 (stereo not drawn) | -47.2 |
| COc1ccc(-n2c(C)nc3cc(C(=O)N4CCOCC4)ccc32)cc1 | -14.1 |
| CCOCC(=O)Nc1c(C(=O)N2CCN(c3ncccn3)CC2)oc2ccccc12 | -21.4 |
| Cc1csc(NC(=O)CN2CCCCCC2)n1.O=C(O)C(=O)O | 14.3 |
| O=C(O)[C@H]1CCCN1S(=O)(=O)c1cccc2cccnc12 | 0.132 |
| CC(Oc1ccccc1)C(=O)N=C1SC2CS(=O)(=O)CC2N1Cc1ccc(F)cc1 (stereo not drawn) | -24.6 |
| CCNc1nc(CC)nc2c1oc1ccccc12.Cl | -11.5 |
| O=S(=O)(c1cccc(Cl)c1)N1CCC(c2nc3ccccc3[nH]2)CC1 | 2.21 |
| O=C(NCCCN1CCCC1)c1ccc(CS(=O)(=O)c2ccc(Br)cc2)o1 | -16.7 |
| CCc1ccc(S(=O)(=O)NC2CC(C)(C)NC(C)(C)C2)cc1 | 5.09 |
| Cc1cc(C(=O)N2CCN(Cc3ccc4c(c3)OCO4)CC2)on1 | -4.02 |
| CS(=O)(=O)N1CCN(c2nc3ccc(Cl)cc3s2)CC1 | 5.72 |
| S=C(NCCN(C1CCCCC1)C1CCCC1)Nc1cccc(Cl)c1 | -71.3 |
